Laboratory results from PubChem BioAssay AID1439 (NMMLSC, 2008).
About 770 (0.35%) of roughly 220,000 compounds were called active. Inconclusive results (about 15%) are left out. This is one part of a sample in which actives are shown more often than they occur. Values without a mark were called inactive. Rule as the data show it: active = binding response below about 49% or above about 150%; inconclusive = no clear call, values can overlap the other calls; inactive = in between.

target: Guanine nucleotide-binding protein G(o) subunit alpha (Homo sapiens) (UniProt P09471); assay: RGS7-Galphao binding modulators, primary screen, biochemical, multiplexed bead flow cytometry (AID 1439); conditions: at 10 µM, actives lie on both sides;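 also: fluorescent Galphao held in activated GDP-AlF4 state binding bead-coupled RGS7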
Sequence (P09471 whole entry, looked up): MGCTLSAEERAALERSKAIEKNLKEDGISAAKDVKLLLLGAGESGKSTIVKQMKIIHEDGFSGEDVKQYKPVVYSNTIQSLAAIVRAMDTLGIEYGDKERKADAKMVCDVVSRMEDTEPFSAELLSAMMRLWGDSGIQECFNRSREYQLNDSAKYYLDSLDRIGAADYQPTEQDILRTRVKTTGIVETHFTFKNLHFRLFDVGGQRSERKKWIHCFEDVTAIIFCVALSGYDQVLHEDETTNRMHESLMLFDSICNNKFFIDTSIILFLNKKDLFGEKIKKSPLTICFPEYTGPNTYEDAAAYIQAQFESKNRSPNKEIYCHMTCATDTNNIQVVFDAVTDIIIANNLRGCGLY

Compared with `O=C(COc1ccc(Cl)cc1)N1CCN(c2cccc(C(F)(F)F)c2)CC1`, `O=C(CN1CCN(c2ccc(Cl)cc2)CC1)N1CCCC1` is lower in binding response (% of control): 104% for the first, 102% for the second.

Going from `COCCn1c(C)cc(C(=O)COC(=O)/C=C/c2cccc(OC)c2)c1C` to `Cc1cc(C)n2nc(SCC(=O)NC(=O)NCc3ccco3)nc2n1`, the binding response (% of control) rises from 92.8% to 102%.

First: FC(F)(F)c1cccc(Cc2noc(CN3CCC(N4CCCCC4)CC3)n2)c1
Second: Cc1ccccc1CN1CCN(C(=O)c2cccc(F)c2)CC1
The binding response (% of control) of the first is lower: 104% for the first, 105% for the second.

Going from `CCOC(=O)c1sc(/N=C/C2=C(O)CC(C)(C)CC2=O)c(C(=O)OCC)c1C` to `CCOC(=O)C1=NOC(Cn2cc(C(C)=O)c(=O)[nH]c2=O)C1` (stereo unspecified), the binding response (% of control) falls from 107% to 100%.

`CC(C)CC(=O)N1CCC(O)(CS(=O)(=O)Cc2ccccc2)CC1` and `O=C(COc1ccccc1)N1CCc2ccccc2C1` are the same in binding response (% of control): 103% for the first, 103% for the second.

Compared with `COc1cc2c(cc1OC)CN(C(=O)c1cc(=O)c3ccccc3o1)CC2`, `COc1cc2c(cc1OC)CN(C(=O)c1ccc(S(=O)(=O)N3CCCCCC3)cc1)CC2` is lower in binding response (% of control): 97.6% for the first, 89.7% for the second.

First: CCC(=O)NC(=S)Nc1ccc(NC(=O)c2ccco2)c(Cl)c1
Second: O=C(Nc1cccc(Cl)c1N1CCOCC1)c1ccc2c(c1)OCCO2
The binding response (% of control) of the first is lower: 102% for the first, 108% for the second.

Going from `O=C(CSc1nnc(-c2cccs2)n1Cc1ccccc1)N1CCc2ccccc2C1` to `Cc1ccc(N2C(=O)C(Cc3ccccc3)NC2=S)cc1` (stereo unspecified), the binding response (% of control) falls from 102% to 99%.

First: CCCCCCCNc1nc(Cl)nc(NCCO)n1
Second: CN(C)C(=O)CSc1n[nH]c(-c2ccco2)n1
The binding response (% of control) of the first is lower: 93.6% for the first, 107% for the second.

Compared with `O=[N+]([O-])c1ccc(Sc2n[nH]c(-c3ccco3)n2)nc1`, `Cc1ccc(N=Nc2c(C)[nH]n(-c3ccccc3)c2=O)cc1` is lower in binding response (% of control): 105% for the first, 100% for the second.

In the case of `COC(=O)c1ccccc1OCC(=O)N1CCN(c2ccc(Cl)cc2)CC1`, the binding response (% of control) is reported as 290% (active).
For `Cc1ccccc1CS(=O)(=O)CC1(O)CCN(C(=O)c2cccc(C(F)(F)F)c2)CC1`, the binding response (% of control) was 157% (active).
In the case of `CCOc1cc(C(=O)N2CCc3cc(OC)c(OC)cc3C2)ccc1OC(F)F`, the binding response (% of control) is reported as 159% (active).
`Cn1c(=O)c2c(n(Cc3ccccc3)c1=O)NC(=O)C2CC(=O)N1CCc2ccccc2C1` (stereo unspecified) was tested, and the binding response (% of control) was 13.5% [inhibitor] (active).
In the case of `Cc1ccc(N2C(=O)C3C(c4ccccc4)(C2=O)C3(c2ccccc2)c2ccccc2)cc1` (stereo unspecified), the binding response (% of control) is reported as 14.4% [inhibitor] (active).
For `CCCC1C(c2ccccc2)C(C#N)(C#N)C2(C#N)CC1(N)NC2=O` (stereo unspecified), the binding response (% of control) was 152% (active).
